Rows were chosen to be rich in hits. Some 3.4% of all compounds tested hit in one or more screens of this group.
GPR151 activ – activates the human receptor GPR151; Q8TDV0; PathHunter beta-arrestin GPR151 cells, luminescence; activation, % at 11.2 µM; hit rate 1% among 650,000; in the data active means activation above about 4.9%;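 further: 0% = median of compound wells and 100% = cells with positive control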
Target sequence (Q8TDV0 whole entry, looked up): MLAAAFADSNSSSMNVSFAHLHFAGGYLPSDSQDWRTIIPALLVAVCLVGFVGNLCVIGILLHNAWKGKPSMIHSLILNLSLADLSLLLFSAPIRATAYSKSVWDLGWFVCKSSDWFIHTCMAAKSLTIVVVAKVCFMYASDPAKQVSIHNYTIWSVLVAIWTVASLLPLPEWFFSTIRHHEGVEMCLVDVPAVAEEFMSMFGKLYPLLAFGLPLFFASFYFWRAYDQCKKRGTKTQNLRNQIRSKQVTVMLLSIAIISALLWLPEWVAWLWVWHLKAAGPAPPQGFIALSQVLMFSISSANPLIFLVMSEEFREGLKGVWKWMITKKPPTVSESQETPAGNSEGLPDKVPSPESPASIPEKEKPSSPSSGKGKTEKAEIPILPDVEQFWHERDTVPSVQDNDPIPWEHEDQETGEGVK
TEAD-YAP block – TEAD-YAP interaction inhibition | HEK-TIYL cells, TEAD-Gal4/YAP UAS-luciferase luminescence | inhibition, % at 9.12 µM | hit rate 1.4% among 640,000 | AID 1259422; in the data active means inhibition above about 32%;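 further: 0% = median of test compound wells and 100% = reference inhibitor wells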
MITF inh – blocks human microphthalmia-associated transcription factor. hit rate 0.91% among 650,000. AlphaScreen MITF homodimerization, bead proximity signal. inhibition, % at 2.6 µM; in the data active means inhibition above about 50%;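 further: 0% = vehicle wells with protein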
FBW7 activator – activators of human E3 ligase FBW7 | hit rate 0.13% among 650,000 | AlphaScreen FBW7–phospho-cyclin E peptide binding, activator screen | normalized activity (activation), % at 26.1 µM | Q969H0 | AID 1259310; in the data active means normalized activity above about 1.9%;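 further: purified mutant Fbw7 with reduced substrate affinity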
GPR151 confirm – human GPR151 activation, confirmation screen; shares compounds with GPR151 activ; GPR151 PathHunter beta-arrestin cells, luminescence, 90 min; % of EA-reagent control over plate median; activation, % at 11.2 µM; 6,700 tested, under 10 active; AID 1508609;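 active means mean percent activation across replicates above the confirmation screen cutoff of 4.91%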
GPR119 counter – GPR119 activation, counter-screen for GPR151 activators; hit rate 0.3% among 6,700; activation, % at 11.2 µM; GPR119 PathHunter beta-arrestin cells, luminescence, 90 min; 0 = compound-well median, 100 = enzyme-acceptor control; shares compounds with GPR151 activ;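 active means mean percent activation in the counterscreen above 29.09%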;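 further: counterscreen on off-target GPR119 to flag nonselective hits from the GPR151 activator screen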
Active calls of the source: *; x = no result shown; ! = not confirmed by another sample.

SMILES	GPR151 activ	TEAD-YAP block	MITF inh	FBW7 activator	GPR151 confirm	GPR119 counter
CCNC(=O)N1CCN(Cc2ccccc2)CC1C(=O)NCc1ccccc1 (configuration not stated)	4.3	-8.1	-6.2	0.1	x	x
O=C(CCc1ccccc1)Nc1nnc(-c2ccc(F)cc2)o1	5.7*	-5.6	-5.6	-0.1	0.6	7.1
Cn1c(=O)c(=O)n(C)c2cc(S(=O)(=O)CCC(=O)NCc3ccccc3)ccc21	6.1*	-9.9	-17.8	1.1	0.0	-4.1
Cn1cnc(-c2ccc3cnc(Nc4ccc(-n5cnc(N6CCOCC6)n5)cc4)nc3c2)n1	0.7	1.1	30.2	0.7	x	x
CSc1ccc(-c2ccc3c(c2)CC(CNC(=O)C2CCOC2)O3)cc1 (configuration not stated)	7.9*	7.3	2.6	0.0	0.0	-1.2
O=C(N/N=C/c1ccccc1O)c1cccc(NC(=O)c2ccccc2Cl)c1	2.5	-13.3	9.4	0.1	x	x
COc1ccc(Cl)cc1NC(=O)c1cc(S(=O)(=O)N2CCCCCC2)ccc1F	5.7*	1.5	-6.1	0.1	-0.3	-9.3
O=C(O)CN1C(=O)/C(=C\c2ccc(F)cc2)Oc2ccccc21	-0.4	-10.2	-0.4	0.1	x	x
CCC[C@@H]1NC(=O)[C@@H]2C[C@H](NCc3cc4ccccc4s3)CN2C1=O	5.6*	0.8	10.0	0.0	0.5	13.4
CCC12C(=O)C(CC)(C(c3ccccc3)=C1c1ccccc1)C1C(=O)N(c3c(C)cc(C)cc3C)C(=O)C12 (configuration not stated)	-0.1	-1.6	-4.3	-0.1	x	x
CCOC(=O)CSc1nc2c(c(=O)n1Cc1ccccc1)C1(CCCC1)Cc1ccccc1-2	7.5*	-3.7	21.3	1.3	0.3	12.0
Cc1sc(NC(=O)c2ccc(N3CCCCC3)c([N+](=O)[O-])c2)c(C#N)c1C	12.5*	-2.3	13.2	-0.1	0.6	-11.9
CC(C)N1CCC(=NNC(=O)c2ccc(C(C)(C)C)cc2)CC1	6.7*	-0.4	-6.1	0.0	2.2	-2.2
CC(NS(=O)(=O)c1ccc2c(c1)NC(=O)CC(=O)N2)c1ccccc1 (configuration not stated)	8.3*	-1.1	-6.9	-0.1	1.2	12.0
COCC(=O)N1CCCc2ccc(NS(=O)(=O)c3ccc(C)c(C)c3)cc21	0.2	15.1	17.0	-0.1	x	x
Cn1c(=O)c(C(=O)Nc2nncs2)c(O)c2ccccc21	-0.4	6.7	8.2	0.3	x	x
CC(NC(=O)CN(c1cccc([N+](=O)[O-])c1)S(=O)(=O)c1ccccc1)c1ccccc1 (configuration not stated)	-1.2	-3.2	-8.8	0.0	x	x
COc1ccc(CCNc2nc(Nc3ccc(-n4ccnc4)cc3)ncc2C)cc1	4.9*	18.2	7.2	0.6	-0.2	-7.9
COc1ccc(CCNC(=O)c2csc(Nc3ccc(C(F)(F)F)cc3)n2)cc1	6.2*	-10.6	10.3	-0.1	0.5	1.8
CC(C)c1ccccc1OCCCNC(C)(C)C	7.1*	12.2	37.5	0.2	0.0	0.7
COc1ccc(CN2CCN(C/C=C/c3ccccc3)CC2)c(O)c1	-0.5	11.5	18.7	0.5	x	x
COc1ccc2oc(-c3ccc(Cl)cc3)cc(=O)c2c1	0.4	-29.1	4.9	-0.1	x	x
CCC[C@@H]1NC(=O)[C@@H]2C[C@H](NCc3cc(C)ccc3F)CN2C1=O	9.4*	-7.2	-1.9	-0.1	2.0	11.3
COc1ccc(NC(=S)Nc2cccc(C(C)=O)c2)c([N+](=O)[O-])c1	3.3	-10.4	-14.8	-0.3	x	x
N#Cc1ccccc1Nc1cc(NC(=O)Cc2ccc(F)cc2)ncc1C(F)(F)F	0.2	19.5	17.3	0.2	x	x
Cc1noc(C)c1-c1nc(Nc2ccc(N3CCOCC3)cc2)c2ncn(C3CCCCC3)c2n1	0.8	-11.1	26.0	-0.2	x	x
CCOC(=O)c1[nH]c(C)c(C(=O)Nc2ccc(C)c(C)c2)c1C	5.0*	3.8	-6.3	-0.2	0.4	3.7
O=Cc1cn(CC(=O)NCCc2ccccc2)c2ccccc12	7.0*	12.7	-3.8	0.0	-0.7	-7.7
NC(=O)COC(=O)CCN1c2ccccc2Sc2ccccc21	9.8*	15.6	-8.4	-0.5	-0.1	-13.2
CN1C(=O)N(CC(=O)NCC2CC2)c2cccnc2N1C	-0.3	-3.2	-0.5	-0.1	x	x
